Each structure is given as a SMILES string. Values joined by “and” are separate entries in the source; they are usually repeats but may differ in a detail not shown here. Identical values can stand only once. The campaign covered roughly 16,000 compounds. About 5,700 (36%) were called active. About 24% were inconclusive and are not listed. Some of the results follow. A number with no mark means an inactive call. The call rests on the fitted dose curve; in most records, active means well fitted curve in the direction sought with a large enough effect; inconclusive means small, poorly fitted or top-dose-only effect, or effect the other way; inactive means no such curve, though single readings can be large or run the other way. Square brackets hold non-standard residues; d marks the D form. Peptide text beside a SMILES is read from it.
On the % scale 0 is the no-effect control and ±100 the full control effect.

The target of this test is Cytochrome P450 1A2 (Homo sapiens) (UniProt P05177). Description: Cytochrome panel assay with activity outcomes. As to conditions: recombinant CYP, pro-luciferin dealkylation, luminescence, p450-cyp1a2; series mostly up to 57.1 µM; activity, negative = inhibition: at the top concentration.
Chain of Cytochrome P450 1A2 (Homo sapiens) (P05177 whole entry, looked up): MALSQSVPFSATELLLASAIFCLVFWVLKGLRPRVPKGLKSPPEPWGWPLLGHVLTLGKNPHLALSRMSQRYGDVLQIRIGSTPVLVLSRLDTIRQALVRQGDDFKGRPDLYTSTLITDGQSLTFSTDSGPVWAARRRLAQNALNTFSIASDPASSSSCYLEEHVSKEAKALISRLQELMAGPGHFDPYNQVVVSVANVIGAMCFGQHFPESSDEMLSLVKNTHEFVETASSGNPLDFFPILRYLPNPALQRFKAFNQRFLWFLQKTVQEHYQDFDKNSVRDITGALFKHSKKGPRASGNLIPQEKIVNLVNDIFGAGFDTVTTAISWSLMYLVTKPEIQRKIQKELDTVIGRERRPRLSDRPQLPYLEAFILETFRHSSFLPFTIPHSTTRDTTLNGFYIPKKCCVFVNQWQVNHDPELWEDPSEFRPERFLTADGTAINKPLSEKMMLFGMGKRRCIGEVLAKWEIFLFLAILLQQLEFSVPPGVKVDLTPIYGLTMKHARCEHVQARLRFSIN
In the case of `O=C(CSc1nnc(-c2ccncc2)n1Cc1ccccc1)Nc1nccs1`, the AC50 (usually the concentration at which the activity in the assay is half-maximal) was 11.2 µM (active).
For the molecule `COc1ccccc1CN1CC[C@@]2(CCCN(S(C)(=O)=O)C2)C1`, the “activity, negative = inhibition” value is -14.3%.
As to `O=C(Nc1cnn(Cc2ccc(Cl)cc2Cl)c1)c1cc(-c2cccs2)on1`, the AC50 was 2.51 µM (active).
Turning to `Cn1c(=N)c(S(=O)(=O)c2ccc(F)cc2)cc2c(=O)n3ccccc3nc21`, the AC50 was 12.6 µM (active).
Consider `O=C(NCC1COc2ccccc2O1)C1CCN(S(=O)(=O)c2cccc3nsnc23)CC1` (stereo not drawn), for which the “activity, negative = inhibition” value is -7.72%.
On the same count and under the same terms, with `Cc1ccc(-n2c(C)cc(/C=C(\C#N)C(=O)NCC3CCCO3)c2C)cc1` (stereo not drawn) the figure was -16.2%.
On to `O=C1[C@H]2[C@H]3[C@H](O)[C@H](O)C/C(=N/OC[C@@H](O)COCc4ccco4)[C@@H]3CC[C@@H]2C(=O)N1Cc1ccc2c(c1)OCO2`, for which the activity, negative = inhibition was -3.61% [at 11.4 µM].
Same read-out and setting: under `O=C(O)[C@@H]1[C@@H]2C[C@@H]3[C@@H](OC(=O)[C@@H]31)[C@H]2Br` stands -4.92% [at 11.4 µM].
Still for that read-out and setting: with `Cc1sc2ccccc2[n+]1CCC(=O)O` the figure was -3.71% [at 11.4 µM].
`CC(=O)OC[C@@H]1O[C@@H](O/N=C2/C[C@@H](O)[C@@H](O)[C@@H]3[C@@H]4C(=O)N([C@@H](C)c5ccccc5)C(=O)[C@H]4CC[C@H]23)[C@H](OC(C)=O)[C@H](OC(C)=O)[C@@H]1OC(C)=O`: the “activity, negative = inhibition” value is 3.02% [at 11.4 µM].
Take `c1ccc(-c2nc(CSc3n[nH]c(-c4cccs4)n3)cs2)cc1`: the AC50 is 2.82 µM (active).
As to `CSC1=N/C(=C\c2ccc(Br)o2)C(=O)S1`, the AC50 is 3.55 µM (active).
As to `Cc1ccc(-c2c(C)sc(NC(=O)C3C4CCC(O4)C3C(=O)O)c2C(=O)OC(C)C)cc1` (stereo not drawn), the “activity, negative = inhibition” value was -13.6%.
Still for that read-out and setting: under `CCCNC(=O)Cn1cnc2sc(C(=O)Nc3ccc4c(c3)OCO4)c(C)c2c1=O` stands 3.48%.
Same read-out and setting: with `CS(=O)(=O)N1CCC2(CCCN(C(=O)Nc3cccc(F)c3)C2)CC1` the figure was -19.7%.
For the molecule `NC(=O)c1ncn([C@@H]2O[C@@H](CO)[C@@H](O)[C@H]2O)c1O`, the “activity, negative = inhibition” value is -1.3%.
As for `CCNC(=O)c1c(NC(C)=O)sc2c1CCCC2`, the AC50 was 1.26 µM (active).
Take `CN(C)Cc1ccccc1-c1cncnc1NC1CC1`: the AC50 was 15.8 µM (active).
Still for that read-out and setting: with `COCCn1c(=O)c(C)nc2cnc(N3CCNCC3)nc21` the figure was 10 µM (active).
Take `C=CCc1ccccc1OC[C@H](O)CNC(C)C`: the AC50 is 3.16 µM (active).
For `Cc1nc2c(C(=O)N3CCOCC3)cnn2c(C)c1Cc1ccc(Cl)cc1`, the AC50 was 15.8 µM (active).
For the molecule `C=CCSc1nnc(NC(=O)COc2ccc3ccccc3c2)s1`, the “activity, negative = inhibition” value is -21.5%.
Still for that read-out and setting: with `CC(=O)N1CCC2(CCN(Cc3ccncc3)CC2)CC1` the figure was -11.1%; with `CCOC(=O)CCN1C(=O)[C@H]2[C@@H]3[C@H](O)[C@H](O)CC(=O)[C@H]3CC[C@H]2C1=O`, -2.79% [at 11.4 µM] and -9.9% [at 11.4 µM].
On the same count and under the same terms, under `c1ccc([C@H](c2cccc3c2ccc2ccccc23)[C@H](c2ccccc2)c2cccc3c2ccc2ccccc23)cc1` stands -9.37% [at 11.4 µM].
On the same count and under the same terms, under `COc1ccc(C(=O)N2CCC[C@@]3(CCN(Cc4cc(C(F)(F)F)cc(C(F)(F)F)c4)C3)C2)cc1` stands 2.06%.
Consider `Cc1nn(C)cc1CNC(=O)CCC(=O)O`, for which the “activity, negative = inhibition” value was -0.742%.
On the same count and under the same terms, under `COc1cccc(NC(=O)CSc2nnc(CN3CCOCC3)n2C)c1` stands -3.9%; under `CCOc1cc(C)ccc1OCc1nnc(SCC(=O)c2cccc([N+](=O)[O-])c2)n1CC`, -13%.
As to `NCC(=O)N[C@H](CO)C(=O)O` (H-Gly-[dS]-OH), the activity, negative = inhibition was -8.79% [at 11.4 µM].
Same read-out and setting: with `Cc1cc(NC(=O)COC(=O)c2ccc(NS(=O)(=O)c3ccc(C)c(C)c3)cc2)no1` the figure was -13%.
In the case of `COc1cccc(Cn2c(=O)c(-c3ccccc3)nc3cnc(N4CCN(C)CC4)nc32)c1`, the “activity, negative = inhibition” value was -20.3%.
Regarding `COC(=O)c1ccc(Oc2nc(N(C)C)nc(N3CCOCC3)n2)cc1`, the AC50 was 3.55 µM (active).
Same read-out and setting: under `CCCSc1nc(NCc2ccco2)c2c3c(sc2n1)COC(C)(C)C3` stands 0.794 µM (active).
Regarding `COc1ccc(CCN(C)CCC(=O)Nc2c(C)cc(C)cc2C)cc1OC`, the “activity, negative = inhibition” value is 1.14%.
Still for that read-out and setting: with `C=CC[C@@H]1C=C[C@H](O/N=C(\C)CCN2CCc3nc(-c4ccccc4)c(-c4ccccc4)cc3C2)[C@H](CO)O1` the figure was 5.54% [at 11.4 µM].
For the molecule `CCCc1nnc(SCC(=O)N2CCCCC2C)n1CC1CCCO1` (stereo not drawn), the “activity, negative = inhibition” value is 17.6%.
Turning to `COc1ncc2nc(C)c(=O)n(CCc3ccccc3)c2n1`, the AC50 is 2 µM (active).
Consider `CCN(CC)C[C@@H](O)c1ccc2ccc3ccccc3c2c1`, for which the AC50 is 0.794 µM (active).
For the molecule `COc1cc(-c2nc3ccccn3c2/N=C/c2ccccc2)ccc1O`, the AC50 was 3.16 µM (active).
The same measure, in the same setting: with `COc1ccc(CNc2ncnc3ccc(-c4cccnc4)cc23)c(OC)c1` the figure was 0.398 µM (active).
With `COc1cc(CNCCc2c[nH]c3ccccc23)ccc1OCc1ccccc1F`, the AC50 is 25.1 µM (active).
Take `c1ccc(Cc2nnc(Sc3ccccc3)c3ccccc23)cc1`: the AC50 is 17.8 µM (active).
Same read-out and setting: under `O=c1cnc2cnc(N3CCOCC3)nc2n1C1CC1` stands 6.31 µM (active); under `COCCNc1ccnc(-c2c(C)noc2C)n1`, 2.51 µM (active).
As to `Cc1ccc(C(=O)N2CCN(C3c4cccc5cccc(c45)C3NS(=O)(=O)c3ccccc3)CC2)cc1` (stereo not drawn), the “activity, negative = inhibition” value was -17.6%.
Take `O=C(N/N=C1/C[C@@H](O)[C@@H](O)[C@@H]2[C@H]3C(=O)N(c4ccc(F)cc4F)C(=O)[C@@H]3CC[C@H]12)OCc1ccccc1`: the activity, negative = inhibition is -2.59% [at 11.4 µM].
In the case of `COc1ccccc1-c1nc(NC2CC2)c2ccccc2n1`, the AC50 was 0.316 µM (active).

(Values after PubChem BioAssay AID1851 (National Center for Advancing Translational Sciences (NCATS), 2009).)
